From PubChem BioAssay
Shown are actives, neighbours in structure and some others; about 1.6% of the full set was active somewhere.
A1 inh = inhibitors of the anti-apoptotic protein A1, read as caspase activation; MEF A1-2A-BIM cells, Caspase-Glo 3/7 luminescence, 3 h; percent of clofoctol response, vehicle zero; 330,000 tested, 0.066% active; caspase activation, % (no concentration beside the values);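 active = over half of replicate activation scores above 10%, or exactly half above 10 with the replicate mean above 10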
Beta2AR agonist = human beta-2 adrenergic receptor agonism by FAP. P07550. Am2.2-beta2AR cells, FAP receptor internalization, flow cytometry. response, % (no concentration beside the values). 340,000 tested, 0.43% active;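 active = response above a set limit, near 3 SD of response in nonfluorescent compounds, cut at about 42% in these data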
Target sequence (P07550 whole entry, looked up): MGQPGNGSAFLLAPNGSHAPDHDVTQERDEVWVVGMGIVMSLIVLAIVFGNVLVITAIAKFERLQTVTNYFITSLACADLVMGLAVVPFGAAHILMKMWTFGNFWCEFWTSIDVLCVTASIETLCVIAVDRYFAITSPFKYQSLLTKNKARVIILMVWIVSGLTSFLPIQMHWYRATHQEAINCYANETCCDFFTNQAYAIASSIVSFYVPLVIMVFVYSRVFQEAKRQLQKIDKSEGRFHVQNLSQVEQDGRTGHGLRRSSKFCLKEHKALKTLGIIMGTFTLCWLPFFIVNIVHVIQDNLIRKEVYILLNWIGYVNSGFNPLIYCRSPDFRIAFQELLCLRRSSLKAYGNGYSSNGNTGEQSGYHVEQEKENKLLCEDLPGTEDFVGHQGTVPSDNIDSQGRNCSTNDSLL
DYRK1A inh = blocks rat Dyrk1A kinase activity. AID 504441. ADP-Glo luminescence, NFATc1 peptide. inhibition, % at 12.5 µM. Q63470. 310,000 tested, 0.43% active; in the data active = inhibition above about 50%;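 also: plate controls were vehicle with enzyme for no effect and no enzyme for full effect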
dFosB act-1 = mouse delta FosB homodimer activation; P13346; purified delta FosB, TAMRA-CDK5 oligo fluorescence polarization; percent of positive-control signal above neutral wells; activation, % at 25 µM; 340,000 tested, 0.99% active;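 active = mean activation above about 17%, with every replicate also reaching it, limit read from the data, passing the limit was not always enough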
dFosB act-2 = enhances mouse delta FosB homodimer binding to DNA | 2,400 tested, under 10 active | AID 588690 | activation, % at 24.9 µM | shares compounds with dFosB act-1 | purified delta FosB, TAMRA-CDK5 oligo fluorescence polarization; normalised: neutral wells 0, positive control 100;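 active = highest replicate activation at or above 34% and every replicate reaching that threshold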;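 also: higher polarization means more probe DNA bound by delta FosB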
Active calls of the source: *; ? = inconclusive; · = no result given.

SMILES | A1 inh | Beta2AR agonist | DYRK1A inh | dFosB act-1 | dFosB act-2
Cc1ccc(S(=O)(=O)N2CCC(C(=O)N[C@@H](C)C(=O)NC3CCCCC3)CC2)cc1 | -1 | 6 | -6 | 39* | 7
COc1ccc(C(=O)Nc2ccnn2C2CCN(C(=O)c3cccnc3)CC2)cc1 | 0 | -5 | -4 | 1 | ·
Cc1cccc(C(=O)Oc2coc(CSc3nnc(NC(=O)C4CC4)s3)cc2=O)c1 | 2 | -3 | 3 | 7 | ·
O=C(CSc1c2c(nc3cc(Cl)ccc13)CCCC2)NCCN1CCOCC1 | -1 | -13 | 3 | -14 | ·
Cc1ccc2nc(-c3cccc(Br)c3)cc(C(=O)NC3=NCCS3)c2c1 | 1 | -1 | · | 44* | -1
CCOCCCN(C)C1CCN(C(=O)c2oc3ccccc3c2NC(=O)c2ccc(F)cc2)CC1 | -1 | -12 | 3 | -4 | ·
COc1ccc(N(CC(=O)NC2CCCC2)S(=O)(=O)c2ccc(NC(C)=O)cc2)cc1 | 0 | -6 | 1 | -2 | ·
CC(Sc1nnc2c(n1)[nH]c1ccccc12)C(=O)NC1CCCCC1 (stereo not drawn) | 0 | -17 | -1 | 22* | 2
CN(C)CCN(C(=O)c1cccc2ccccc12)c1nc2cc3c(cc2s1)OCO3 | 1 | 4 | 1 | 41* | 0
Cc1ccc(C)c(NC(=O)CSc2nnc(NC(=O)C3CC3)s2)c1 | 0 | -10 | -1 | 28* | 5
COc1ccc(CN(C(=O)c2snc(C(N)=O)c2N)C(C(=O)NC2CCCC2)c2cc(OC)ccc2OC)cc1 (stereo not drawn) | 0 | -2 | -3 | 1 | ·
COc1cc(/C=N\NC(=O)c2ccc(C)nc2)ccc1OC(=O)c1ccc2c(c1)OCO2 | 0 | -4 | -3 | 139* | 7
O=C(COC(=O)c1cc(Br)ccc1O)Nc1ccc2c(c1)OCO2 | 1 | 14 | · | 43* | -2
OC(CNCCc1ccccc1)COc1ccc(OCC(O)CNCCc2ccccc2)cc1 (stereo not drawn) | 0 | 24 | · | 19* | -4
COc1ccc(OCC(=O)NNC(=O)c2cccs2)cc1 | 0 | 2 | -3 | -2 | ·
COc1ccc(S(=O)(=O)N2CCOCC2)cc1NC(=O)c1cccc2c(=O)c(C)c(-c3ccccc3)oc12 | 1 | 14 | 4 | 45* | 5
Cc1cc(NC(=O)CSc2nc3c(c(=O)n2-c2ccc(Br)cc2)SCC3)no1 | 0 | -12 | 1 | 42* | 6
COc1cccc(-c2sc3ccccc3c2-c2ccc(OCCN3CCCCC3)cc2)c1 | 0 | 14 | · | 34* | 1
COc1cc2c(C(=O)N3CCN(C)CC3)c(C)n(-c3ccccc3)c2cc1Br | 1 | -2 | 1 | 1 | ·
O=C(Nc1ccc(Br)cn1)c1cccc(-c2cc3ccccc3oc2=O)c1 | -7 | 30 | 1 | 34* | 0
CCOC(=O)N1CCN(S(=O)(=O)c2ccc(C(=O)N(CCCN(C)C)c3nc4ccc(CC)cc4s3)cc2)CC1 | 0 | 25 | 1 | 32* | 1
O=C(CCC(=O)Nc1ccccc1Cl)NNC(=O)COc1ccc([N+](=O)[O-])cc1 | 1 | -1 | 2 | 17* | -2
O=C(OCC(=O)N1CCc2ccccc21)c1n[nH]c(=O)c2ccccc12 | 2 | -10 | · | 38* | -1
Cc1cc(N2CCCC2)nc2ccc(NC(=S)NCCCN3CCC(C)CC3)cc12 | 0 | 6 | 2 | 46* | 2
CCN(CC)CCN(C(=O)c1cc2c(ccc3ccccc32)oc1=O)c1nc2cc3c(cc2s1)OCCO3 | 7.2* | -11 | · | 71* | 0
SMILES | A1 inh | Beta2AR agonist | DYRK1A inh | dFosB act-1 | dFosB act-2
COc1ccc(Cl)cc1NC(=O)Cn1nnc(C(=O)NCCc2ccc(OC)c(OC)c2)c1N | 0 | 9 | -3 | 38* | 6
CCN(CC)S(=O)(=O)c1cc(C(=O)OC(C)C(=O)NCc2ccco2)ccc1C (stereo not drawn) | -2 | -2 | 6 | -3 | ·
Cc1ccc(C(=O)CCC(=O)NNC(=O)c2ccccc2O)cc1 | -1 | -1 | 5 | 23* | -1
O=S(=O)(NC1CC1)c1ccc(S(=O)(=O)N2CCN3CCCC3C2)cc1 (stereo not drawn) | 1 | 0 | -2 | -2 | ·
Nc1c(C(=O)Nc2ccc(S(=O)(=O)N3CCCC3)cc2)sc2nc3cc4c(cc3cc12)CCC4 | -1 | -32 | -9 | -3 | ·
O=C(c1ccc(Cn2c(=S)[nH]c3ccc(Br)cc3c2=O)cc1)N1CCN(C2CCCCC2)CC1 | -1 | 4 | -7 | 31* | 5
COc1ccc(/C=N/n2cnc3c([nH]c4ccc(C)cc43)c2=O)cc1CN1CCCC1 | -1 | 27 | 16 | 42* | 2
O=[N+]([O-])c1ccc2[nH]c3nc4ccccc4nc3c2c1 | -1 | -6 | -1 | 38* | 8
CCOC(=O)N1CCN(S(=O)(=O)c2ccc(C(=O)Nc3nc4ccc(F)cc4s3)cc2)CC1 | 1 | 3 | 7 | 57* | -6
O=C(Cn1cnc2c(nnn2-c2cccc(Cl)c2)c1=O)NCc1ccccc1 | ? | -9 | -4 | 68* | 1
COc1ccc(-c2ccc(=O)n(CC(=O)Nc3ccc4c(c3)OCCO4)n2)cc1 | 1 | 9 | 3 | 22* | -3
O=C(Nc1cc(Cl)ccc1Cl)c1cc(-c2ccco2)on1 | 0 | -8 | -6 | 18* | -4
CC(OC(=O)c1ccc(NC(=O)CC#N)cc1)C(=O)NCCC1=CCCCC1 (stereo not drawn) | 0 | 3 | -1 | 5 | ·
O=C(CSc1nc2ncc(Cl)cc2[nH]1)c1c[nH]c2ccccc12 | 0 | 10 | 5 | 22* | -4
COc1ccc(-c2nn(-c3ccccc3)cc2C2CC(c3cccs3)=NN2C(=O)CCCC(=O)O)cc1 (stereo not drawn) | 0 | -5 | -5 | -17 | ·
COc1ccc(OC)c(NC(=O)CSc2nnc(NC(=O)c3ccco3)s2)c1 | 0 | 0 | 6 | 1 | ·
Cc1ccc(CNC(=O)COC(=O)c2cc(=O)[nH]c3ccccc23)cc1 | -1 | 4 | -2 | 55* | -1
CC1CN(C/C(=N\O)C23CC4CC(CC(C4)C2)C3)CC(C)O1 (stereo not drawn) | 0 | 6 | -3 | -2 | ·
C=C1[C@@H](O)[C@H](CC(C)C)N(Cc2ccccc2Br)S1(=O)=O | · | 40 | -4 | -6 | ·
COc1ccc(-c2cc(C(=O)Nc3ccc(C(N)=O)cc3)c3ccccc3n2)cc1 | -1 | 6 | 0 | 37* | 8
c1ccc(-n2cc(CNCCc3cscn3)c(-c3ccc4c(c3)OCO4)n2)cc1 | 0 | -12 | -3 | 1 | ·
COc1ccc(-c2csc(NC(=S)NC(=O)c3ccc(S(=O)(=O)N(C)C)cc3)n2)cc1OC | 0 | 5 | 0 | 29* | 0
O=C(NCc1ccncc1)C12CC3CC(CC(Cl)(C3)C1)C2 | 1 | -6 | -1 | 0 | ·
O=C(Cn1cnc2sc(-c3ccccc3)cc2c1=O)NCc1ccco1 | 0 | 7 | 13 | -4 | ·
COc1cc(/C=C2/CCCC(C(=O)C(F)(F)F)=C2O)ccc1O | 0 | 21 | -4 | -4 | ·
NNC(=O)Cn1c(-c2ccccc2)cc(=O)n2ncnc12 | 0 | -4 | 0 | -3 | ·
